From PubChem BioAssay AID1159580 (chemical genetic matrix, 2015)
Out of some 5,500 compounds screened, about 2,000 (36%) were called active. Another 18% or so got no clear call; they are omitted. Some of the results follow. Unmarked numbers belong to inactive results. Cut-off read from the data, not from the text of the source: active = normalized growth mostly below about 0.91 (no sharp cut-off); inconclusive = no clear call, values can overlap the other calls; inactive = mostly above about 0.92.

Test: chemical genetic growth profiling, strain panel (AID 1159580);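 note: tested at 20 µM; growth read once vehicle control cultures reached saturation at 30 °C; 1 = growth at the plate median or of vehicle wells; lower values mean less growth of the strain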
Conditions: S. cerevisiae deletion strains, growth OD

## Clc1ccc(C(OCCN2CCCCC2)c2ccccc2)cc1 (stereo not drawn)
Locus YAL013W, strain DEP1, hits give low values
  normalized growth: 1
Locus YAL021C, strain ccr4, hits give low values
  normalized growth: 0.954
Locus YAL026C, strain drs2, hits give low values
  normalized growth: 1.02
Locus YAL030W, strain snc1, hits give low values
  normalized growth: 1.01
Locus YBL061C, strain skt5, hits give low values
  normalized growth: 1.02
Locus YBR009C, strain hhf1, hits give low values
  normalized growth: 1
Locus YBR021W, strain FUR4, hits give low values
  normalized growth: 0.833 (active)
Locus YBR023C, strain chs3, hits give low values
  normalized growth: 1.02
Locus YBR171W, strain sec66, hits give low values
  normalized growth: 1.02
Locus YBR229C, strain ROT2, hits give low values
  normalized growth: 0.999
Locus YBR231C, strain swc5, hits give low values
  normalized growth: 1.01
Locus YBR279W, strain paf1, hits give low values
  normalized growth: 1.02
Locus YCL011C, strain gbp2, hits give low values
  normalized growth: 1.03
Locus YCL016C, strain dcc1, hits give low values
  normalized growth: 1.03
Locus YCL029C, strain bik1, hits give low values
  normalized growth: 1.01
Locus YCL061C, strain MRC1, hits give low values
  normalized growth: 1.02
Locus YCL069W, strain vba3, hits give low values
  normalized growth: 1.02
Locus YCR088W, strain abp1, hits give low values
  normalized growth: 1.02
Locus YDL005C, strain med2, hits give low values
  normalized growth: 1.01
Locus YDL035C, strain GPR1, hits give low values
  normalized growth: 0.986
Locus YDL040C, strain nat1, hits give low values
  normalized growth: 1.02
Locus YDL074C, strain BRE1, hits give low values
  normalized growth: 0.947
Locus YDL101C, strain DUN1, hits give low values
  normalized growth: 1
Locus YDL134C, strain PPH21, hits give low values
  normalized growth: 0.995
Locus YDL185W, strain tfp1, hits give low values
  normalized growth: 1
Locus YDL192W, strain arf1, hits give low values
  normalized growth: 1.01
Locus YDR001C, strain nth1, hits give low values
  normalized growth: 1.02
Locus YDR069C, strain doa4, hits give low values
  normalized growth: 0.969
Locus YDR101C, strain arx1, hits give low values
  normalized growth: 0.982
Locus YDR137W, strain rgp1, hits give low values
  normalized growth: 1.21 [resistant] (active)
Locus YDR150W, strain NUM1, hits give low values
  normalized growth: 1.01
Locus YDR159W, strain sac3, hits give low values
  normalized growth: 1.03
Locus YDR162C, strain NBP2, hits give low values
  normalized growth: 0.993
Locus YDR195W, strain ref2
  normalized growth: 1.07
Locus YDR297W, strain sur2, hits give low values
  normalized growth: 1.03
Locus YDR318W, strain mcm21, hits give low values
  normalized growth: 0.983
Locus YDR334W, strain swr1, hits give low values
  normalized growth: 1.03
Locus YDR335W, strain msn5, hits give low values
  normalized growth: 1.03
Locus YDR388W, hits give low values
  normalized growth: 0.924 (active)
Locus YDR392W, strain spt3, hits give low values
  normalized growth: 1.04
Locus YDR502C, strain sam2, hits give low values
  normalized growth: 0.983
Locus YEL003W, strain gim4, hits give low values
  normalized growth: 1.01
Locus YEL037C, strain rad23, hits give low values
  normalized growth: 1.02
Locus YEL061C, strain CIN8 (second series), hits give low values
  normalized growth: 1.03
Locus YEL061C, strain CIN8, hits give low values
  normalized growth: 1.01
Locus YER015W, strain faa2, hits give low values
  normalized growth: 1.02
Locus YER016W, strain bim1, hits give low values
  normalized growth: 1.02
Locus YER110C, hits give low values
  normalized growth: 1
Locus YER111C, strain swi4, hits give low values
  normalized growth: 1.01
Locus YER155C, strain BEM2 (second series), hits give low values
  normalized growth: 1.01
Locus YER155C, strain BEM2, hits give low values
  normalized growth: 1
Locus YER167W, strain BCK2, hits give low values
  normalized growth: 0.998
Locus YFR010W, strain ubp6, hits give low values
  normalized growth: 0.986
Locus YGL078C, strain dbp3, hits give low values
  normalized growth: 0.99
Locus YGL086W, strain mad1, hits give low values
  normalized growth: 0.974
Locus YGL167C, strain pmr1, hits give low values
  normalized growth: 1.02
Locus YGL173C, strain kem1, hits give low values
  normalized growth: 1.01
Locus YGL227W, strain vid30, hits give low values
  normalized growth: 1.02
Locus YGL240W, strain doc1, hits give low values
  normalized growth: 1.02
Locus YGL248W, strain PDE1, hits give low values
  normalized growth: 0.99
Locus YGL253W, strain hxk2, hits give low values
  normalized growth: 1.02
Locus YGR078C, strain PAC10, hits give low values
  normalized growth: 0.977
Locus YGR135W, strain pre9, hits give low values
  normalized growth: 0.951
Locus YGR229C, strain SMI1, hits give low values
  normalized growth: 0.901
Locus YGR252W, strain gcn5, hits give low values
  normalized growth: 0.888
Locus YHR013C, strain ard1, hits give low values
  normalized growth: 0.895
Locus YHR027C, strain rpn1, hits give low values
  normalized growth: 1.03
Locus YHR030C, strain SLT2, hits give low values
  normalized growth: 1
Locus YHR079C, strain IRE1 (second series), hits give low values
  normalized growth: 0.994
Locus YHR094C, strain hxt1, hits give low values
  normalized growth: 0.997
Locus YHR129C, strain ARP1, hits give low values
  normalized growth: 1
Locus YHR142W, strain chs7, hits give low values
  normalized growth: 1.01
Locus YHR200W, strain rpn10, hits give low values
  normalized growth: 0.989
Locus YIL066C, strain RNR3, hits give low values
  normalized growth: 0.988
Locus YIL073C, strain SPO22, hits give low values
  normalized growth: 1.12
Locus YIL125W, strain kgd1, hits give low values
  normalized growth: 1
Locus YIR030C, strain dcg1, hits give low values
  normalized growth: 0.996
Locus YJL092W, strain hpr5, hits give low values
  normalized growth: 1.02
Locus YJL095W, strain BCK1 (second series), hits give low values
  normalized growth: 1.03
Locus YJL095W, strain BCK1, hits give low values
  normalized growth: 0.913
Locus YJL115W, strain asf1, hits give low values
  normalized growth: 1.02
Locus YJL129C, strain trk1, hits give low values
  normalized growth: 1.04
Locus YJL134W, strain LCB3, hits give low values
  normalized growth: 1
Locus YJL154C, strain vps35, hits give low values
  normalized growth: 1.01
Locus YJL164C, strain tpk1, hits give low values
  normalized growth: 1.02
Locus YJL166W, strain qcr8, hits give low values
  normalized growth: 1.01
Locus YJL168C, strain set2, hits give low values
  normalized growth: 1
Locus YJL187C, strain SWE1 (second series), hits give low values
  normalized growth: 0.983
